ssDAF12 agonist – S. stercoralis DAF-12 activation, primary screen; HEK293 ssDAF-12/GRIP1 lit1-tk-luc reporter, luminescence; % of 3 µM dafachronic acid response; activation, % at 6.8 µM; actives 1% (n = 370,000);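 active = activation above the mean over all tested compounds plus 3 SD, cut at about 0.9% in these data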;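 note: 0% = DMSO-only wells and 100% = 3 µM delta7-dafachronic acid wells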
hgDAF12 agonist – activates the H. glycines DAF-12 receptor ligand-binding domain | HEK293 GAL4-hgDAF12 UAS-luciferase reporter, agonist luminescence; normalized to butyrate control | activation, % at 6.8 µM | actives 1.8% (n = 370,000);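 active = activation above a cutoff set at the mean of all screened compounds plus 3 SD, cut at about 10% in these data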;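 note: 0% = DMSO wells and 100% = sodium butyrate wells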
DAX1 inh-1 – NR0B1 (DAX1) inhibition; HEK293 Gal4-DAX1 luciferase reporter, luminescence; inhibition, % at 6.75 µM; actives 0.99% (n = 340,000); AID 504766;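 active = inhibition above the mean over all tested compounds plus 3 SD, cut at about 4.2% in these data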;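 note: 0% = DAX1-transfected cells with DMSO and 100% = empty-vector control cells with DMSO; inhibition shows as a rise in luminescence from relieved DAX1 repression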
hcDAF12 agonist – H. contortus DAF-12 activation, primary screen; actives 1.4% (n = 370,000); AID 652067; activation, % at 6.8 µM; HEK293 hcDAF-12 lit1-tk-luc reporter, luminescence; 0% DMSO, 100% Δ7-dafachronic acid;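 active = activation above the mean of all tested compounds plus 3 SD, cut at about 5.5% in these data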;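 note: 100% = response to 3 µM Δ7-dafachronic acid high control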
AHR activator – activators of human aryl hydrocarbon receptor; AHR-responsive luciferase reporter cells, luminescence; activation, % at 5 µM; actives 2.5% (n = 320,000); in the data active = activation above about 47%;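 note: 0% = vehicle wells and 100% = reference agonist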
DAX1 inh-2 – DAX1 (NR0B1) inhibition, primary screen; HEK293T StAR-luciferase reporter, SF-1/DAX-1 repression relief; inhibition, % at 6.8 µM; actives 1.1% (n = 370,000);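 active = inhibition above the mean over all tested compounds plus 3 SD, cut at about 3.6% in these data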;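 note: 0% = DAX-1 cells with DMSO and 100% = cells lacking DAX-1 with DMSO; higher inhibition means more luminescence from relief of DAX-1 repression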
DAX1 conf – NR0B1 (human) inhibition, confirmation. shares compounds with DAX1 inh-2. HEK293T StAR-promoter luciferase reporter, SF-1/DAX-1 repression. inhibition, % at 6.8 µM. actives 87% (n = 2,400);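 active = inhibition above the average of every tested compound plus 3 SD, cut at about 3.8% in these data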;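 note: 0% = DAX-1 cells with DMSO and 100% = no DAX-1 control cells with DMSO; active compounds raise luminescence by relieving repression of the StAR reporter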
SF1 mutant ctr – counter-screen for DAX1 inhibitors: nonselective inhibitors with SF-1 AF2 mutant; shares compounds with DAX1 inh-2; HEK293 StAR-luciferase, luminescence; inhibition, % at 6.8 µM; actives 78% (n = 2,400);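 active = inhibition above the mean of all tested compounds plus 3 SD, cut at about 3% in these data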;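 note: 0% = DAX-1 transfected cells with DMSO and 100% = cells without DAX-1 with DMSO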
LXR ag – LXR-beta agonism as hcDAF-12 counter-screen | shares compounds with hcDAF12 agonist | HEK293 Gal4-LXR tk-luc reporter, luminescence, 24 h; normalized: DMSO 0%, positive control 100% | activation, % at 6.8 µM | 3,400 tested, under 10 active;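 active = mean percent activation of the reporter above a cutoff set as the average over tested compounds plus their standard deviation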
Target sequence (P55055 whole entry, looked up, the tested form may be a part): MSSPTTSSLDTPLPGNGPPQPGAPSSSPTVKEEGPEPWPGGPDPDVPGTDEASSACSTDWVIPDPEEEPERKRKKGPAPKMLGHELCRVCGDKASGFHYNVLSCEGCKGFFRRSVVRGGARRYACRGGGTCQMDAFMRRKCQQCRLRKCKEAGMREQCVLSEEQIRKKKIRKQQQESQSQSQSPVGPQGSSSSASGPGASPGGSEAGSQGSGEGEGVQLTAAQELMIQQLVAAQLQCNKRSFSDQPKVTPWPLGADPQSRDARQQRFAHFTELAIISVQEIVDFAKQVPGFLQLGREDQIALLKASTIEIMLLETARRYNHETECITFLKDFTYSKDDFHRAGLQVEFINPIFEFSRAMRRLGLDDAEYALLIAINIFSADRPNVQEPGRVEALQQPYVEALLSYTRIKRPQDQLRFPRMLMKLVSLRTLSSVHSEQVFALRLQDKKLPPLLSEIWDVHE
hcDAF12 conf – hcDAF-12 agonism, confirmation assay | AID 743032 | shares compounds with hcDAF12 agonist | actives 61% (n = 3,400) | HEK293 hcDAF-12 lit1-tk-luc reporter, luminescence; % of Δ7-dafachronic acid response | activation, % at 6.8 µM;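 active = mean activation across triplicate tests above the threshold derived from the earlier primary screen, cut at about 5.5% in these data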;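 note: 0% = DMSO only wells and 100% = 3 µM Δ7-dafachronic acid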
hgDAF12 ag – hgDAF-12 agonism, confirmation assay; actives 80% (n = 3,300); HEK293 GAL4-hgDAF12 luciferase reporter, agonist mode; percent of butyrate response; activation, % at 6.8 µM; shares compounds with hgDAF12 agonist;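 active = mean activation over triplicate wells above the hit cutoff derived from the earlier primary screen, cut at about 11% in these data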;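 note: 0% = DMSO low control and 100% = 2 mM sodium butyrate high control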
LXRb DAF12 ctr – counter-screen for DAF-12 agonists: agonists of human LXR-beta; HEK293 Gal4-LXR luciferase reporter, 24 h; activation, % at 6.8 µM; AID 743051; 3,300 tested, under 10 active; shares compounds with hgDAF12 agonist;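 active = mean activation of the triplicate above a set limit carried over from the primary screen, none filed active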
Numbers without * were called inactive; . = not tested or not shown. Rows were chosen to be rich in hits. Some 5.7% of all compounds tested hit in one or more screens of this group.

SMILES	ssDAF12 agonist	hgDAF12 agonist	DAX1 inh-1	hcDAF12 agonist	AHR activator	DAX1 inh-2	DAX1 conf	SF1 mutant ctr	LXR ag	hcDAF12 conf	hgDAF12 ag	LXRb DAF12 ctr
O=[N+]([O-])c1ccccc1OCCCn1cnc2ccccc21	-1	17*	2	0	.	5.5*	7.2*	4.3*	.	.	16*	1
CCCc1ccc(OC(=O)c2ccc(O)cc2Cl)cc1	1	16*	2	8.4*	-1	5.3*	14*	6.0*	2	8.1*	2	1
C/C(=N\Nc1ccccc1)c1c(O)cc(C)oc1=O	-1	1	3	-2	14	0	.	.	.	.	.	.
Nc1ncnc(N2CCOCC2)c1N	-1	2	2	0	4	0	.	.	.	.	.	.
CC1=C(C(=O)NCCN2CCOCC2)C2(CCC(C)CC2)OC1=O (stereo not given)	-1	-4	-1	0	-2	1	.	.	.	.	.	.
O=C(c1cc(-c2cccc(O)c2)on1)N1CCCCC1	0	22*	1	6.9*	-3	8.8*	14*	7.1*	2	5	14*	1
Cc1ccc(CN2CC(C(=O)Nc3cc(C)ccn3)CC2=O)cc1 (stereo not given)	0	22*	2	3	-2	11*	12*	3.1*	.	.	22*	0
O=C(Nc1ccc2sccc2c1)c1ccc(Cl)s1	1.4*	21*	2	15*	43	9.0*	20*	11*	2	12*	23*	1
COCCNc1nc(-c2cc3ccccc3o2)cs1	0	16*	1	8.7*	-1	6.7*	9.9*	7.2*	2	7.5*	18*	1
O=C(c1cc2c(s1)CCCC2)N1CCN(CCO)CC1	-1	-2	2	-1	1	1	.	.	.	.	.	.
CCC(CO)Nc1ccn2nc(-c3ccccc3)cc2n1 (stereo not given)	0	18*	.	3	.	9.5*	8.9*	7.2*	.	.	16*	1
COc1cccc(-c2cc(C(=O)N3CCCCCC3)no2)c1	1	18*	2	8.1*	-2	9.6*	17*	7.3*	2	6.7*	18*	1
CC(=O)Nc1ccc2nc(-c3ccccc3)cn2c1	1	21*	1	4	11	6.0*	10.0*	6.6*	.	.	17*	1
CC(=Nc1ccc(Cl)cc1N)c1c(O)cc(C)oc1=O	1.6*	24*	.	10*	.	9.8*	3	1	0	5.6*	16*	0
Cc1ccnc(NC(=O)/C=C/c2ccccc2[N+](=O)[O-])c1	1.8*	21*	.	9.3*	72*	5.0*	14*	8.1*	2	8.3*	20*	1
COc1ccc(C2/C=C\CN(Cc3ccc(N(C)C)cc3)CC(=O)N2Cc2ccc(F)cc2)cc1 (stereo not given)	-1	2	1	-1	4	0	.	.	.	.	.	.
Cc1cc(N)n2nc(-c3ccccc3)cc2n1	1.7*	20*	-1	12*	2	5.8*	16*	8.2*	1	6.9*	19*	1
COc1cccc(CN2CCN(Cc3ccc4c(NC(C)=O)cccc4n3)CC2CCO)c1 (stereo not given)	-1	0	0	0	1	0	.	.	.	.	.	.
CC(C)(C)Nc1ncnc2c1cnn2-c1ccccc1	1	16*	1	5	13	9.0*	15*	4.7*	.	.	12*	1
Cc1ccnc(NC(=O)C2CC(=O)N(c3ccc4c(c3)OCCO4)C2)c1 (stereo not given)	0	15*	1	4	4	12*	12*	6.2*	.	.	16*	1
O=[N+]([O-])c1ccc(COc2ccc(CN3CCCCC3)cc2)cc1	-1	8	0	1	.	2	.	.	.	.	.	.
CC1CCCN(C(=O)c2ccc(-c3ccccc3Cl)o2)C1 (stereo not given)	0	18*	4	2	2	7.8*	12*	6.3*	.	.	15*	1
CC1(C)C(=O)Nc2ccccc2N1C(=O)COC(=O)Cc1ccccc1F	-1	1	-1	0	-1	0	.	.	.	.	.	.
O=C(Nc1nc2c(s1)CCCC2)c1ccc2ncsc2c1	1.0*	16*	0	6.2*	-6	8.0*	10*	3.2*	.	.	12*	1
O=[N+]([O-])c1ccc(COc2ccc(CN3CCOCC3)cc2)cc1	0	18*	-2	3	.	7.7*	4.2*	1	.	.	9	1
SMILES	ssDAF12 agonist	hgDAF12 agonist	DAX1 inh-1	hcDAF12 agonist	AHR activator	DAX1 inh-2	DAX1 conf	SF1 mutant ctr	LXR ag	hcDAF12 conf	hgDAF12 ag	LXRb DAF12 ctr
CC1CN(C(=O)c2ccc(-c3ccccc3Cl)o2)CC(C)O1 (stereo not given)	-1	3	0	-1	6	0	.	.	.	.	.	.
Brc1ccc2nc(-c3c[nH]c4ccccc34)cn2c1	0	22*	6.2*	11*	45	8.8*	18*	8.5*	2	9.6*	21*	1
O=C(/C=C/c1ccccc1)Nc1scc(-c2ccccc2)c1C(=O)O	0	15*	3	4	.	5.1*	8.9*	8.6*	.	.	11*	1
CCOC(=O)CCSc1nc(-c2ccc3c(c2)OCO3)cc(C(F)(F)F)c1C#N	-1	2	0	4	6	0	.	.	.	.	.	.
COc1ccc2oc3cc(NCCN(C)C)ccc3c(=O)c2c1	2.2*	43*	.	9.2*	.	16*	22*	13*	2	8.4*	42*	1
Cc1nnc(NC(=O)c2oc3ccccc3c2C)s1	1.4*	15*	1	11*	62*	8.9*	10.0*	9.5*	1	12*	10*	1

High-throughput results (PubChem BioAssay)
